Shown are actives, neighbours in structure and some others; about 7.8% of the full set was active somewhere.
Hedgehog inh: Hedgehog pathway signaling inhibitors, primary screen, luminescence, Shh-LIGHT2 cells, Gli-luciferase; Shh-LIGHT2 Gli-luciferase reporter, 30 h; inhibition, % (test concentration not listed); 22,000 tested, 2.1% active; AID 2313, 2010;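 active = mean inhibition across valid replicates above about 65%, limit read from the data; inconclusive = mean under the limit, yet half or more replicates past it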;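 note: pathway switched on by Shh-conditioned medium diluted 1 in 25 in low serum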
NOMO-1 viab: NOMO-1 AML cell viability reduction, primary screen, STK33 inhibitor project, CellTiter-Glo luminescence; NOMO-1 AML viability, 72 h; inhibition, % (concentration not given with the values); 37,000 tested, 7.5% active; AID 2330, 2010; in the data active = inhibition above about 80%; inconclusive = no clear call, values can overlap the other calls
MITF inh: inhibitors of MITF, primary screen, MITF inhibitor project, cell-based, luminescence | TRPM1 promoter luciferase, 24 h | AID 2240, 2010 | inhibition, % (concentration not given with the values) | 37,000 tested, 0.28% active; in the data active = inhibition above about 85%; inconclusive = no clear call, values can overlap the other calls; inactive = below about 68%;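 note: human melanocyte line stably carrying TRPM1 promoter luciferase reporter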
Numbers stand for hits; i = inactive; ? = inconclusive; nt = no result shown.

SMILES | Hedgehog inh | NOMO-1 viab | MITF inh
CC1=CC(C)(C)N(S(=O)(=O)c2ccc(C)cc2)c2ccccc21 | 67.7 | 111.1 | i
COc1ccccc1NC(=O)CSc1ncnc2scc(-c3ccccc3)c12 | nt | i | i
O=C(CS(=O)c1ccc(C(F)(F)F)cc1[N+](=O)[O-])Oc1ccc(Cl)cc1 (configuration not stated) | nt | 109.7 | i
C[C@H]1CN([C@@H](C)CO)C(=O)c2cc(NC(=O)CCC(F)(F)F)ccc2O[C@H]1CN(C)CC1CCCCC1 | i | i | i
C[C@@H]1CN([C@@H](C)CO)C(=O)c2cccc(NC(=O)c3ccc(-c4nccs4)cc3)c2O[C@@H]1CN(C)C | i | i | i
Cc1ccc(S(=O)(=O)N(C)C[C@H]2Oc3ccc(NC(=O)CCC(F)(F)F)cc3C(=O)N([C@@H](C)CO)C[C@@H]2C)cc1 | i | i | i
COc1ccc(S(=O)(=O)N(C)C[C@@H]2Oc3ccc(NC(=O)Nc4ccc(C(F)(F)F)cc4)cc3CC(=O)N([C@H](C)CO)C[C@H]2C)cc1 | i | i | i
O=C(O)[C@H]1O[C@@H](Oc2cc(O)c3c(=O)c(-c4ccc(O)cc4)coc3c2)[C@H](O)[C@@H](O)[C@@H]1O | i | 107.6 | i
Cc1noc(C)c1NC(=O)Nc1ccc2c(c1)CC(=O)N([C@H](C)CO)C[C@@H](C)[C@@H](CN(C)Cc1ccc(-c3ccccc3)cc1)O2 | i | i | i
C[C@@H]1CN([C@H](C)CO)C(=O)c2cc(NC(=O)Nc3ccc4c(c3)OCO4)ccc2O[C@H]1CN(C)C(=O)Nc1ccc(C(F)(F)F)cc1 | i | i | i
C[C@H](CO)N1C[C@H](C)[C@@H](CN(C)Cc2ccc(Oc3ccccc3)cc2)Oc2c(NS(=O)(=O)c3ccc(Cl)cc3)cccc2C1=O | i | 104 | i
COc1ccc(S(=O)(=O)Nc2ccc3c(c2)C(=O)N([C@H](C)CO)C[C@H](C)[C@H](CN(C)Cc2ccc(C(=O)Nc4ccccc4N)cc2)OCCCC[C@@H](C)O3)cc1 | nt | 126 | i
CCn1c(SCC(=O)Nc2cccc(Cl)c2C)nnc1-c1ccncc1 | nt | i | i
COc1ccc(CN(C)C[C@@H]2Oc3ccc(NC(=O)Nc4cccc5ccccc45)cc3C(=O)N([C@@H](C)CO)C[C@@H]2C)cc1 | nt | i | i
Cc1ccc(C2=NC(C(F)(F)F)(C(F)(F)F)N=C3SCCN32)cc1 | i | i | i
C[C@H](CO)N1C[C@H](C)[C@H](CN(C)S(=O)(=O)c2ccc(Cl)cc2)Oc2c(NC(=O)Nc3ccccc3)cccc2C1=O | 117 | i | i
C[C@@H]1CN([C@H](C)CO)C(=O)c2cc(NS(=O)(=O)c3ccccc3)ccc2O[C@H]1CN(C)Cc1ccc(-c2ccccc2)cc1 | nt | 107 | i
C[C@@H]1CCCCO[C@@H](CN(C)S(=O)(=O)c2ccc(F)cc2)[C@@H](C)CN([C@H](C)CO)C(=O)c2cc(NC(=O)NC3CCCCC3)ccc2O1 | i | i | i
Cc1ccc(S(=O)(=O)Nc2ccc3c(c2)C(=O)N([C@@H](C)CO)C[C@H](C)[C@@H](CN(C)S(=O)(=O)c2ccccc2)O3)cc1 | nt | i | i
C[C@H]1CN([C@@H](C)CO)C(=O)Cc2cc(NC(=O)Nc3ccc(C(F)(F)F)cc3)ccc2O[C@@H]1CN(C)S(=O)(=O)c1ccc(F)cc1 | i | i | i
COc1ccc(C[C@H](N)C(=O)N[C@@H]2[C@@H](CO)OC(n3cnc4c(N(C)C)ncnc43)[C@@H]2O)cc1 (some centres not stated) | 93.3 | 108.2 | 106.4
C=C(C(=O)O)C(CCCCCCO)C(=O)O (configuration not stated) | i | i | i
Cc1noc(C)c1S(=O)(=O)Nc1ccc2c(c1)CC(=O)N([C@@H](C)CO)C[C@H](C)[C@@H](CN(C)C(=O)Nc1ccc(C(F)(F)F)cc1)O2 | ? | i | i
COc1cc(/C=C2\Oc3cc(O)cc(O)c3C2=O)cc(OC)c1O | i | i | i
COc1cc(NC(=O)C2c3ccccc3Oc3ccccc32)c(OC)cc1NC(=O)c1ccccc1 | nt | i | i
SMILES | Hedgehog inh | NOMO-1 viab | MITF inh
Cc1ccc(-c2nnc(SCC(=O)Nc3ccc(Br)cc3C(C)C)o2)cc1 | nt | i | i
C[C@@H]1CN([C@@H](C)CO)C(=O)c2cccc(NS(=O)(=O)c3ccc(Cl)cc3)c2O[C@@H]1CN(C)Cc1ccc2c(c1)OCO2 | i | i | i
O=C(c1ccc(F)cc1)C1CCN(CCn2c(=O)[nH]c3ccccc3c2=O)CC1 | i | i | i
COc1ccc(-n2c(SCC(N)=O)nc3c(c2=O)C2(CCCCC2)Cc2ccccc2-3)cc1 | nt | i | i
CCOC(=O)c1c(-c2ccccc2)oc2ccc(O)c(CSCC(=O)Nc3ccccc3)c12 | nt | 126 | i
C[C@H]1CN([C@@H](C)CO)C(=O)c2cccc(NC(=O)CCCCCC(=O)Nc3ccccc3N)c2O[C@@H]1CN(C)Cc1ccncc1 | nt | i | i
C[C@@H]1CN([C@H](C)CO)C(=O)c2cccc(NC(=O)NC3CCCCC3)c2O[C@H]1CN(C)C(=O)Nc1ccc(C(F)(F)F)cc1 | i | i | i
O=C1c2cccc3cccc(c23)C(=O)N1CCCSc1nnnn1-c1ccccc1 | nt | i | i
C[C@@H]1CN([C@@H](C)CO)C(=O)Cc2cc(NC(=O)CCC(F)(F)F)ccc2O[C@@H]1CN(C)Cc1ccc(Cl)c(Cl)c1 | i | 124.2 | i
COc1ccc(NC(=O)Nc2cccc3c2O[C@@H](CN(C)Cc2ccc(Cl)c(Cl)c2)[C@@H](C)CN([C@H](C)CO)C3=O)cc1 | i | 97 | i
C[C@@H]1CN([C@H](C)CO)C(=O)c2cccc(NS(=O)(=O)c3cn(C)cn3)c2O[C@@H]1CN(C)S(=O)(=O)c1cn(C)cn1 | i | i | i
C[C@@H]1CN([C@@H](C)CO)C(=O)Cc2cc(N(C)C)ccc2O[C@@H]1CN(C)Cc1ccc(Cl)c(Cl)c1 | i | 126.9 | i
O=C(CNC(=O)c1ccc([N+](=O)[O-])cc1)Nc1ccccc1C(F)(F)F | nt | i | i
CCOC(=O)c1c(NC(=O)C(C)Oc2ccccc2C)sc2c1CCCC2 (configuration not stated) | nt | i | i
C[C@H]1CN([C@@H](C)CO)C(=O)c2cccc(NC(=O)NC3CCCCC3)c2O[C@@H]1CN(C)S(=O)(=O)c1ccc(Cl)cc1 | i | i | i
CCOC(=O)CNC(=O)c1cc(C)on1 | nt | i | i
C[C@@H]1CN([C@H](C)CO)C(=O)Cc2cc(NC(=O)CCCCCC(=O)Nc3ccccc3N)ccc2O[C@@H]1CN(C)CC1CCCCC1 | nt | 133.4 | i
COc1cc(-c2ccccn2)nc(/C=N/O)c1S(C)=O (configuration not stated) | 83 | nt | nt
C[C@H](CO)N1C[C@H](C)[C@H](CN(C)C(=O)Nc2cccc3ccccc23)Oc2ccc(NC(=O)Nc3ccc(C(F)(F)F)cc3)cc2C1=O | i | 114 | i
O=[N+]([O-])c1ccccc1S(=O)(=O)Nc1cccnc1 | nt | i | i
Cc1ccc(C(=O)c2oc3ccccc3c2NC(=O)c2cc3ccccc3oc2=O)cc1F | nt | 112 | i
C[C@H]1CN([C@@H](C)CO)C(=O)Cc2cc(NS(=O)(=O)c3ccc(Cl)cc3)ccc2O[C@@H]1CN(C)CC1CC1 | i | i | i
C[C@H](CO)N1C[C@H](C)[C@H](CN(C)S(=O)(=O)c2cn(C)cn2)Oc2ccc(NC(=O)Cc3ccccc3)cc2CC1=O | i | i | i
CC1(C)Cc2c(sc3ncn4nc(-c5ccccc5)nc4c23)C(C)(C)N1 | i | 117 | i
C[C@@H]1CN([C@@H](C)CO)C(=O)c2cc(NC(=O)Nc3ccc(C(F)(F)F)cc3)ccc2O[C@@H]1CN(C)CC1CCCCC1 | i | 118.3 | i
